The supplement of paper PMC11417369
Whole data set: some 25,000 sequences, median “ln(normalized median fluorescence intensity)” near 9.3, cut for the highest 2% near 10. This excerpt belongs to a sample that is enriched for the highest values.

test system: PF3D7_0420300 AP2 domain 1 (GST-tagged); experiment: gcPBM binding intensity (ln(normalized median fluorescence intensity)); higher = stronger DNA binding
In short: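 The highest Masliner-normalised natural-log median intensity across replicate spots of either probe orientation is reported as binding intensity. GST-tagged P. falciparum DNA-binding domains expressed in E. coli were applied for 1 h to an Agilent 4 × 180k array of primer-extended double-stranded 36-bp intergenic genomic probes plus negative controls, and bound protein was detected with Alexa488 anti-GST antibody and scanned at 488 nm.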

Row | Sequence | gcPBM binding intensity (ln)
1 | CATATATACTCATACACACACACACCGACACAGACA [CACACA_site5026] | 10.1
2 | TGGGAGCACAGACACACACACACACCCATATATATA [CACACA_site335] | 10.1
3 | TTTTAAATAAAAAAATTAAATTAAAATATATAAAAA [XGTACX_negctrl_site490] | 8.82
4 | GTATAATATGAACACACACACACACGCAAAAAAAAA [CACACA_site7036] | 10.1
5 | TGCACGCACAGACACACACACAACTAAAAAATAATG [CACACA_site7250] | 9.72
6 | AACATATATATATATACATGCATATGAACAACGAAT [TGCATGCA_site93] | 9.62
7 | AAAAATTCAATAGGACGTACTAAAACATTCATTAAT [XGTACX_site1712] | 9.34
8 | ACATATAAAATGTATACACACAAATATTACAGAGAT [CACACA_site4920] | 9.8
9 | TACGTATGCCTGTGATGTACATATATATATACATAC [XGTACX_site4728] | 9.36
10 | TTATTTTTTAAAAGTAGTACAAATTTTTATAGAAAA [XGTACX_site7407] | 8.46
11 | CACAGACACCCATACACACACATACCCATATATATA [CACACA_site5023] | 10
12 | ATAAAAAAATCAGACACACACACGTAAACACATACA [CACACA_site5529] | 10.1
13 | ACTTTATATTTTGAACGTACAAAAAAAAAATTATGT [XGTACX_site5588] | 9.04
14 | TATATATATATATAAACACACATAAATATAAATATA [CACACA_site1121] | 9.6
15 | TAATAAACCAAACTAAACAATATATCAAAAAGCACA [CACACA_negctrl_site269] | 9.75
16 | ATTTTTTTATAAAATTTTTTATATATTAAATATTAT [CACACA_negctrl_site135] | 9.04
17 | CATATACATAAACACACACACACATAAATAAATATA [CACACA_site4864] | 10.2
18 | TTTTTAATAACACTTTTGAAAAATAAAATAAAATAA [CACACA_negctrl_site821] | 8.8
19 | TTAAACCGTGGGAGCACACACACACCCCCACCCATA [CACACA_site331] | 10.2
20 | AGCCATTAATTCTCTACACACCTTTATGTTATTTAG [CACACA_site3635] | 9.71
21 | TATATATATATATACACACACACACCGATATATATA [CACACA_site8813] | 10.2
22 | ATTATAAGAAGGGGGGGTACATAAATATAAATGTAT [XGTACX_site5624] | 10.3
23 | CCATAAAAAGGATACACACACACACCCACATATATA [CACACA_site903] | 10.2
24 | TACATAAATTAATAGTCACACACGTATTTTTTATAT [CACACA_site8806] | 9.45

Row | Sequence | gcPBM binding intensity (ln)
25 | TGTATTAACAAAAAGGTGCGGATATATATAAAAAAT [GTGCAC_site9473] | 9.61
26 | AGCACGCACAGACACACACACATATTTATATTTATA [CACACA_site6291] | 9.94
27 | GTACCTATTTCATACACACACACACGCAAACAAACA [CACACA_site6590] | 10.3
28 | TATTAATTCATTTTTTTTTTTTTTTTTTTTTTTTTT [CACACA_negctrl_site1215] | 9.13
29 | ATAAAATTTATATAAGCACACAAATATATATTTATA [CACACA_site9083] | 9.29
30 | AGTATACATATATATACACACACATATATATATATA [CACACA_site7883] | 9.61
31 | GTATTCTACAGACACATACACACATATATATATATA [CACACA_site3427] | 9.7
32 | ATAATAATATAAAAATGTACATATATTTATAATTGT [XGTACX_site3429] | 9.23
33 | TAATTCTTGTAAAATGTGCGCAGTAGATATAGTTTT | 9.27
34 | TTTTTTTTTTTTTTTTGTACATAATAAATGTTCTTA [XGTACX_site6754] | 8.64
35 | ATAATATGAAATATAACACACATATATAAAAACATT [CACACA_site866] | 9.72
36 | TACAATTTATGACACACACACAATAATACCTATATA [CACACA_site6704] | 9.95
37 | TAAAATAAAACAAACACACACACACCGACACAAAAA [CACACA_site5993] | 10.2
38 | CATACACAGAAACACACACACATATATATATATATA [CACACA_site4519] | 9.79
39 | AAAAAAAATACATACACACACACACGCACATATATA [CACACA_site7645] | 10.4
40 | ATGCTATATTAAAAACGTACAAACTGTTTAGAAAAA [XGTACX_site8943] | 9.12
41 | AAAAAAAACACGCGCACACACACACCCACAGACACA [CACACA_site5253] | 9.92
42 | TATAAAATATAAATAAATAAATAAATATATATATAT [TGCATGCA_negctrl_site448] | 9.11
43 | TATATATATATATATACATGCATACATATACATACA [TGCATGCA_site897] | 9.14
44 | AAAAAAAAAAAAAAAACACACACATATATATATATA [CACACA_site8571] | 9.51
45 | CATAGATACATACACGCACACACATATATATATATA [CACACA_site13] | 9.87
46 | TATTAATACGGACACACACACACACTAGATAAAATA [CACACA_site4295] | 10.2
47 | TGTAATAAATAGTACACACACACATATATATATATT [CACACA_site1388] | 9.94
48 | TTTTTTTTTACTTGTTGTACTTTTTCAAGGTATTGT [XGTACX_site7778] | 9.42

Row | Sequence | gcPBM binding intensity (ln)
49 | AAAAAAAACGGACACACACACATACAAAATATATAT [CACACA_site4910] | 10.2
50 | ATCTTATATGATCACACACACACGCACAAAACAGAA [CACACA_site4913] | 10.1
51 | TATAAGAAAAATAACACACACATAAACATAAATACA [CACACA_site5536] | 9.87
52 | AATGTACCCACACCCACACACAAACAAATATATATA [CACACA_site2751] | 9.85
53 | CATAAAAATTGAAGCACACACACAAAAGAAATACAA [CACACA_site1112] | 10.2
54 | TATATATGTATCATTACACACATGTATACTTATTTG [CACACA_site4138] | 9.71
55 | CATTTATTTTTGTTCTGTACATAAAGATGAACAAAA [XGTACX_site6797] | 8.81
56 | AAAAAAAAAAAACACACACACAATAGTATATAAATC [CACACA_site956] | 10.3
57 | TTTATACTTGTAAATGCACACATAAGATGCGACTAA [CACACA_site8662] | 9.18
58 | CTAAAATACGAACACACACACACATATAAATAAATA [CACACA_site7872] | 10.3
59 | CTGTCTGCAGATATGGTGCATTTGTAAGATCTTACA [GTGCAC_site9870] | 9.13
60 | ATTATGCACCAACACACACACACACTCCTAAAAAAT [CACACA_site8822] | 10.3
61 | ATTATGCACCAACACACACACACACCCCTAAAAAAT [CACACA_site2568] | 10.3
62 | TTAACAAAGAAACACACACACACACCCAAAAAAAAA [CACACA_site516] | 10.2
63 | TGGAAAAATAGGCACACACACATATATACATATATA [CACACA_site1297] | 10
64 | AACTTTGGCAAACACACACACACACCCACACCCACA [CACACA_site588] | 10.3
65 | TAGAATAATCTATAAACACACAAACCCAACAAAAGA [CACACA_site6132] | 9.86
66 | TAAAAAAAAAAAAAAACACACATATAAATATTTATA [CACACA_site6702] | 9.45
67 | GGGGGGAGGGTGAATACACACGTAATAATCATAAAC [CACACA_site8502] | 10.3
68 | ATAAAATACATATAAACACACATATAAACCGACATA [CACACA_site2477] | 10
69 | TGTAAATATATATATACACACACACCGAAGCAATAG [CACACA_site8960] | 10.1
70 | TATGCAAGGAACCACACACACACACGGAAATGTATA [CACACA_site6490] | 10.2
71 | TATAAATAAATAGATACACACATATTTATAAATACA [CACACA_site6219] | 9.56
72 | TTGGCATACAGACACACACACACACCCCCACATATA [CACACA_site590] | 10.1

Row | Sequence | gcPBM binding intensity (ln)
73 | ATATTACGCACAAAAAAAAAAAAAAAAAAAAAAAAA [CACACA_negctrl_site941] | 8.77
74 | AAAAAAAGTTATATTACACACTTTATTCGTTAACTT [CACACA_site3013] | 9.47
75 | TATCTTATGTCTGAAAGTACAAATTTTTTTCTACTT [XGTACX_site2208] | 9.09
76 | ATTATGCACGGACACACACACACACCCCTAAAAAAT [CACACA_site5426] | 10.2
77 | TGTTTGTAATTATGTATGCACTTTTTTGTATGTGTG [GTGCAC_site9668] | 9.58
78 | TAGTAGTTATCACTAACATGCAATAATATTATTTAA [TGCATGCA_site161] | 9.08
79 | TACATATTTATATACACACACACACGGATATTTATA [CACACA_site7239] | 10.3
80 | TACCCACTAAAATACACACACACACCCACATATATA [CACACA_site6141] | 10.2
81 | ATTATATTAATTTATAGTACAATATTTATATATATG [XGTACX_site4668] | 9.2
82 | TTTTGTTATTATAAATAGTAACATTTGTGAATATAT [TGCATGCA_negctrl_site132] | 8.92
83 | CTTGTCATTTGGCACACACACATGTATAGGTTATTA [CACACA_site5656] | 9.9
84 | CCTAAATAATATCTATCACACACGCATATATACATA [CACACA_site8838] | 9.56
85 | CATAATAATAGAAACACACACACATAGACATATATA [CACACA_site1308] | 10.2
86 | CCACTGTATGAATGCACACATTCATAGAATTGCTAT [CACACA_site2676] | 9.24
87 | TCAAAAATAAAGATCACACATATATATATATATATA [CACACA_site4381] | 9.2
88 | ATTTATTTATCAAATATTATCTTAAAAAAAAAAGAA [CACACA_negctrl_site1345] | 8.79
89 | AAAAAAAAAAAACATACACACATACATACATATATA [CACACA_site8222] | 9.82
90 | AATACATATAAAAGTACACACACACCCATATATATA [CACACA_site8220] | 10.2
91 | TACATAATACATATAACACACACAATTATACATAAA [CACACA_site9060] | 10
92 | GTTAATCACCATGTGGTGCATATAAGGGCATATTAT [GTGCAC_site9748] | 9.22
93 | CATATAAAAATATGCACACACAGGAATACAAACATA [CACACA_site684] | 10.2
